The results in this text go back to the supplement of paper PMC6522484.

± gives the standard deviation of the averaged measurements.

The subject of assay [1] is DLD1. Put plainly: cell viability (CellTiter-Glo) relative to plate median (fraction of plate median); higher = more viable cells. The following applies: 5 µM; treatment time 24 h; reporter: 7TFP. In a few lines: (§1)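 After seeding in 384-well plates, colorectal cancer cell lines carrying stable lentiviral TCF/Wnt firefly luciferase reporters (7TFP or TCF4/Wnt) were left 24 h. Library compounds were then added at a final 5 µM for 24 h. A Tecan F500 reader measured firefly luciferase or CellTiterGlo luminescence on parallel plates, with each well normalised to the plate median by webcellHTS2 (additive, no log transformation), and two independent replicates averaged.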

A further assay deals with HCT116. The assay is described as above. The following applies: 5 µM; treatment time 24 h; reporter: TCF4/Wnt. In a few lines: as §1
For assay [2], the system named is SW480. Described as above. The following applies: 5 µM; treatment time 24 h; reporter: 7TFP. A digest of the protocol: as §1
For assay [3], the system named is DLD1. Kind of assay: TCF/Wnt firefly luciferase reporter signal relative to plate median (fraction of plate median); higher = higher Wnt reporter signal. The following applies: 5 µM; treatment time 24 h; reporter: 7TFP. A digest of the protocol:
as §1
On the technique in general: Reporter assays use an easily measured gene product as a stand-in for the process of interest.

Assay [4] relates to SW480. The assay is described as above. The following applies: 5 µM; treatment time 24 h; reporter: 7TFP. In a few lines:
as §1

For the compound `Oc1ccc(Cl)cc1Cc1cc(Cl)ccc1O`, the figures for the cell viability in the assay with DLD1 [1], with HCT116 and with SW480 [2] were 0.881 ± 0.12, 0.868 ± 0.0092 and 1.03 ± 0.035, respectively. In addition, the “TCF/Wnt firefly luciferase reporter signal” value stood at 0.883 ± 0.17 in the assay on DLD1 [3] and 0.953 ± 0.081 in the assay with SW480 [4].
Consider `COc1ccc(Cc2nccc3cc(OC)c(OC)cc23)cc1OC`, for which the cell viability in the assay with DLD1 [1] stood at 1.09 ± 0.085; in the assay on HCT116, 1.01 ± 0.1; in the assay with SW480 [2], 0.994 ± 0.066. Moreover, the “TCF/Wnt firefly luciferase reporter signal” value came to 0.961 ± 0.052 in the assay on DLD1 [3] and 1.07 ± 0.057 with SW480 [4].
On the same counts, the results for `COc1cc2c(cc1OC)[C@H](C)NCC2` are 0.962 ± 0.044, 0.96 ± 0.13, 0.9455 ± 0.00071, 1.06 ± 0.085 and 1.07 ± 0.014.
Take `COc1cc2c(cc1-c1cc3cc4ccoc4cc3oc1=O)OCO2`: the cell viability in the assay with DLD1 [1] was 0.964 ± 0.03; in the assay with HCT116, 0.949 ± 0.054; in the assay with SW480 [2] it was 0.93 ± 0.059. Further, the “TCF/Wnt firefly luciferase reporter signal” value with DLD1 [3] is 0.973 ± 0.017; in the assay on SW480 [4] it was 0.9445 ± 0.0021.
For `C[C@]12CC[C@H]3[C@@H](CCC4=CC(=O)CC[C@@]43C)[C@@H]1CC[C@@H]2O` the same measures were 1.03 ± 0.021, 1.15 ± 0.17, 1.045 ± 0.0071, 0.967 ± 0.061 and 1.04 ± 0.092.
In the case of `CC(C)CCCC1(C)C=Cc2c(O)c3c(c(CCC(C)C)c2O1)OC12C(CC4CC1C(C)(C)OC2(CCC(C)C(=O)O)C4O)C3=O` (stereo not given), the cell viability was 1.08 ± 0.042 with DLD1 [1], 0.997 ± 0.0042 in the assay with HCT116 and 1.07 ± 0.092 in the assay on SW480 [2]. Also, the “TCF/Wnt firefly luciferase reporter signal” value turned out to be 1.06 ± 0.014 with DLD1 [3] and 1.06 ± 0.092 with SW480 [4].
In the case of `N=C(NCCC[C@H](N)C(=O)O)N[N+](=O)[O-]`, the cell viability in the assay with DLD1 [1] amounted to 0.944 ± 0.14; in the assay with HCT116, 0.966 ± 0.047; in the assay with SW480 [2], 0.9515 ± 0.0064. The “TCF/Wnt firefly luciferase reporter signal” value in the assay on DLD1 [3] was found to be 1.07 ± 0.05; with SW480 [4] it was 0.947 ± 0.09.
Take `CCC1(CC)C(=O)C=CNC1=O`: the values for the cell viability in the assay on DLD1 [1], with HCT116 and with SW480 [2] were 0.965 ± 0.016, 0.923 ± 0.025 and 0.926 ± 0.013, respectively. For the same compound, the “TCF/Wnt firefly luciferase reporter signal” value in the assay with DLD1 [3] stood at 1.02 ± 0.09; in the assay with SW480 [4] it was 1.07 ± 0.021.
Consider `CC(C)c1cc2c(c(O)c1O)[C@@]1(C(=O)O)CCCC(C)(C)[C@@H]1CC2`, for which the cell viability came out at 0.981 ± 0.013 with DLD1 [1], 1.03 ± 0.079 in the assay on HCT116 and 1.03 ± 0.021 in the assay with SW480 [2]. The results for the “TCF/Wnt firefly luciferase reporter signal” value with DLD1 [3] and in the assay on SW480 [4] were 1.03 ± 0.021 and 0.944 ± 0.11, respectively.
Regarding `NCCc1c[nH]c2ccccc12`, the cell viability with DLD1 [1] came out at 0.991 ± 0.041; with HCT116, 1.03 ± 0.16; in the assay with SW480 [2], 0.952 ± 0.061. Moreover, the “TCF/Wnt firefly luciferase reporter signal” value in the assay with DLD1 [3] came to 0.988 ± 0.045; in the assay on SW480 [4], 1.03 ± 0.021.
For `C/C(=C\c1csc(C)n1)[C@@H]1C[C@@H]2O[C@@H]2CCC[C@H](C)[C@H](O)[C@@H](C)C(=O)C(C)(C)[C@@H](O)CC(=O)O1` [Epothilone A] the same measures were 1.09 ± 0.021, 0.464 ± 0.073, 1.14 ± 0.099, 0.732 ± 0.076 and 0.8595 ± 0.0078.
For `CC(C)=CC1C(C(=O)OCc2cccc(Oc3ccccc3)c2)C1(C)C` (stereo not given), the cell viability in the assay with DLD1 [1] amounted to 0.971 ± 0.02; in the assay on HCT116 it was 1.02 ± 0.037; in the assay on SW480 [2], 0.985 ± 0.035. For the same compound, the “TCF/Wnt firefly luciferase reporter signal” value in the assay with DLD1 [3] amounted to 0.988 ± 0.1; in the assay on SW480 [4], 0.979 ± 0.0042.
For `CC[C@H]1CN2CCc3cc(OC)c(OC)cc3[C@@H]2C[C@@H]1C[C@H]1NCCc2cc(OC)c(OC)cc21` the same measures were 0.984 ± 0.094, 0.815 ± 0.3, 0.902 ± 0.059, 0.615 ± 0.1 and 0.608 ± 0.064.
Turning to `CO[C@]12C[C@@H](COC(=O)c3cncc(Br)c3)CN(C)[C@@H]1Cc1cn(C)c3cccc2c13`, the figures for the cell viability in the assay on DLD1 [1], with HCT116 and with SW480 [2] were 0.999 ± 0.16, 0.976 ± 0.033 and 0.999 ± 0.03, respectively. Moreover, the figures for the “TCF/Wnt firefly luciferase reporter signal” value in the assay with DLD1 [3] and with SW480 [4] were 0.968 ± 0.1 and 1 ± 0.04, respectively.
For `C=C1C2CC[C@@]3(C)[C@H](c4ccoc4)OC(=O)C[C@]13O[C@H]1CC(=O)C(C)(C)[C@H](C(OC(C)=O)C(=O)OC)[C@@]21C` (stereo not given in full), the values for the cell viability in the assay with DLD1 [1], in the assay on HCT116 and with SW480 [2] were 1.025 ± 0.0071, 1.13 ± 0.057 and 1 ± 0.014, respectively. In addition, the “TCF/Wnt firefly luciferase reporter signal” value is 1.16 ± 0.057 with DLD1 [3] and 0.826 ± 0.048 in the assay with SW480 [4].
With `N#C[C@H](O[C@@H]1O[C@H](CO[C@@H]2O[C@H](CO)[C@@H](O)[C@H](O)[C@H]2O)[C@@H](O)[C@H](O)[C@H]1O)c1ccccc1`, the cell viability in the assay on DLD1 [1] was found to be 1.01 ± 0.09; in the assay on HCT116, 1.04 ± 0.089; in the assay with SW480 [2], 1.01 ± 0.042. For the same compound, the “TCF/Wnt firefly luciferase reporter signal” value in the assay with DLD1 [3] stood at 0.757 ± 0.0042; in the assay with SW480 [4] it was 0.916 ± 0.071.
Turning to `COC1=C[C@]23CCCN2CCc2cc4c(cc2[C@@H]3[C@@H]1O)OCO4`, the cell viability in the assay with DLD1 [1] is 0.98 ± 0.14; with HCT116 it was 1.01 ± 0.035; in the assay on SW480 [2] it was 1.01 ± 0.021. The results for the “TCF/Wnt firefly luciferase reporter signal” value in the assay on DLD1 [3] and in the assay on SW480 [4] were 0.997 ± 0.32 and 0.953 ± 0.067, respectively.
Consider `C[C@]12CCC3C(CC[C@H]4C[C@H](OS(=O)(=O)O)CC[C@]34C)C1CCC2=O` (stereo not given in full), for which the cell viability with DLD1 [1] worked out at 1.03 ± 0.021; in the assay with HCT116, 1.02 ± 0.079; in the assay with SW480 [2], 1.04 ± 0.061. Moreover, the results for the “TCF/Wnt firefly luciferase reporter signal” value in the assay on DLD1 [3] and in the assay with SW480 [4] were 0.755 ± 0.015 and 0.966 ± 0.039, respectively.
Regarding `C/C=C\C(=O)O[C@@H]1C[C@H]2O[C@@H]3C=C(C)C(=O)C[C@]3(C)[C@]1(C)[C@]21CO1` [Trichothecin], the cell viability came out at 0.922 ± 0.018 in the assay on DLD1 [1], 0.807 ± 0.025 in the assay on HCT116 and 0.945 ± 0.023 with SW480 [2]. For the same compound, the “TCF/Wnt firefly luciferase reporter signal” value in the assay with DLD1 [3] turned out to be 0.733 ± 0.1; in the assay on SW480 [4], 0.832 ± 0.067.
For the compound `O=[N+]([O-])c1ccc(O)c([N+](=O)[O-])c1`, the cell viability amounted to 0.981 ± 0.042 in the assay with DLD1 [1], 0.953 ± 0.034 in the assay on HCT116 and 0.905 ± 0.098 with SW480 [2]. For the same compound, the figures for the “TCF/Wnt firefly luciferase reporter signal” value with DLD1 [3] and with SW480 [4] were 0.966 ± 0.13 and 1.03 ± 0.035, respectively.
Take `COc1cc2c(cc1OC)[C@@H]1C(=O)c3ccc4c(c3O[C@@H]1CO2)CC(C(C)C)O4` (stereo not given in full): the cell viability with DLD1 [1] worked out at 0.963 ± 0.11; in the assay on HCT116, 0.685 ± 0.14; in the assay with SW480 [2], 0.9715 ± 0.0092. For the same compound, the “TCF/Wnt firefly luciferase reporter signal” value with DLD1 [3] amounted to 0.84 ± 0.0042; in the assay with SW480 [4], 0.842.
For `CC(=O)O[C@H]1CC[C@@]2(C)[C@H](CC[C@@H]3[C@@H]2CC[C@]2(C)[C@@H](C4=CC(=O)OC4)[C@@H](OC(C)=O)C[C@]32O)C1` the same measures were 0.633 ± 0.0092, 0.723 ± 0.06, 0.82 ± 0.086, 0.277 ± 0.1 and 0.592 ± 0.088.
Take `COc1cc2c(cc1OC)[C@@H]1C(=O)c3ccc(OC)c(CC=C(C)C)c3O[C@@H]1CO2`: the cell viability with DLD1 [1] came out at 0.943 ± 0.11; in the assay on HCT116 it was 0.849 ± 0.042; in the assay with SW480 [2], 0.992 ± 0.011. In addition, the “TCF/Wnt firefly luciferase reporter signal” value with DLD1 [3] came out at 0.848 ± 0.069; in the assay with SW480 [4], 0.947 ± 0.13.
Regarding `CC1NC(=O)C(NC(=O)c2cnc3ccccc3n2)COC(=O)C(C(C)C)N(C)C(=O)C2CSSCC(C(=O)N(C)C(C(C)C)C(=O)OCC(NC(=O)c3cnc4ccccc4n3)C(=O)NC(C)C(=O)N2C)N(C)C1=O` (stereo not given) [Triostin A], the cell viability in the assay on DLD1 [1] was found to be 0.968 ± 0.028; in the assay on HCT116 it was 0.984 ± 0.08; in the assay on SW480 [2], 0.992 ± 0.054. For the same compound, the “TCF/Wnt firefly luciferase reporter signal” value turned out to be 0.941 ± 0.073 with DLD1 [3] and 0.871 ± 0.037 in the assay with SW480 [4].
Consider `CC(=O)[C@H]1CC[C@H]2[C@@H]3CC[C@H]4C[C@H](O)CC[C@]4(C)[C@H]3CC[C@]12C`, for which the cell viability was determined as 0.966 ± 0.049 with DLD1 [1], 0.97 ± 0.0057 in the assay on HCT116 and 0.99 ± 0.014 with SW480 [2]. Also, the results for the “TCF/Wnt firefly luciferase reporter signal” value in the assay on DLD1 [3] and in the assay on SW480 [4] were 0.902 ± 0.047 and 0.912 ± 0.059, respectively.
For `OC[C@@H]1CCCN2CCCC[C@H]12` the same measures were 1.04 ± 0.014, 1 ± 0.053, 0.995 ± 0.036, 0.898 ± 0.14 and 0.964 ± 0.065.
In the case of `COc1cc([C@@H]2c3cc4c(cc3[C@H](O)[C@H]3COC(=O)[C@H]23)OCO4)cc(OC)c1OC`, the cell viability in the assay on DLD1 [1] was 0.903 ± 0.091; in the assay with HCT116, 0.552 ± 0.075; with SW480 [2], 0.95 ± 0.14. The “TCF/Wnt firefly luciferase reporter signal” value came to 0.831 ± 0.34 in the assay on DLD1 [3] and 0.783 ± 0.061 in the assay on SW480 [4].
On the same counts, the results for `CN1C(=O)CCS(=O)(=O)C1c1ccc(Cl)cc1` (stereo not given) are 1.01 ± 0.033, 1.02 ± 0.014, 0.946 ± 0.15, 0.984 ± 0.023 and 1.04 ± 0.093.
